Bioassay records as filed in PubChem BioAssay.
Hits are enriched below; roughly 0.48% of the tested compounds scored in any of these assays.
LGR2 inh: inhibitors of bursicon-induced LGR2 CRE-luciferase signal, primary screen, cell-based, HEK293, CRE-luciferase reporter, bursicon stimulation; inhibition, % at 9.99 µM; bursicon-stimulated, 4 h; AID 720647, 2013; actives 0.35% (n = 380,000);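 active means drop in luminescence signal, shown as inhibition above about 50% in the replicate tests, limit read from the data, passing the limit was not always enough; inconclusive means probably only some replicates passing the limit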;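 further: agonist challenge used bursicon conditioned medium at about half maximal strength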
SRC1 inh: SRC1 coactivator transcriptional activity inhibitors, primary screen, cell-based, luminescence; inhibition, % at 3.6 µM; AID 588354, 2011; HEK293 GAL4-SRC1 luciferase reporter; actives 0.12% (n = 360,000);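 active means inhibition above the campaign mean plus 3 SD, with each screening campaign given its own cutoff, cut at about 60% in these data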;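 further: 0% = DMSO treated cells and 100% = gossypol at 36 µM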
SRC2 inh: inhibition of GAL4-SRC2 driven luciferase reporter, primary screen, SRC2 inhibitor project, cell-based, luminescence. Nuclear receptor coactivator 2 (Homo sapiens), Q15596. HEK293 GAL4-SRC2 luciferase reporter. inhibition, % at 9 µM. actives 0.17% (n = 370,000). AID 651957, 2012;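 active means inhibition above the mean inhibition of all tested compounds plus 3 SD, set per campaign, cut at about 52% in these data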;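 further: 0% = DMSO treated cells and 100% = cells given Gossypol at 36 µM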
SRC3 inh: SRC3 coactivator transcriptional activity inhibitors, primary screen, cell-based, luminescence; Nuclear receptor coactivator 3 (Homo sapiens), Q9Y6Q9; HEK293 GAL4-SRC3 luciferase reporter; inhibition, % at 3.6 µM; actives 0.17% (n = 360,000); AID 588352, 2011;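 active means inhibition above a per-campaign cutoff, the mean of all compounds plus 3 SD, cut at about 60% in these data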;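 further: 0% = DMSO-treated cells and 100% = gossypol-treated cells at 36 µM; higher means less SRC3-driven luciferase light from the GAL4 reporter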
NR5A2 inv ag: LRH-1 (NR5A2) inverse agonists, primary screen, cell-based, luminescence, HEK293T, StAR-luciferase reporter | inhibition, % at 3.6 µM | Nuclear receptor subfamily 5 group A member 2 (Homo sapiens), O00482 | LRH-1 transfected, 24 h | AID 602396, 2012 | actives 0.13% (n = 360,000);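 active means inhibition above the mean inhibition of all tested compounds plus 3 SD, cut at about 73% in these data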;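 further: 0% = DMSO wells and 100% = reporter-only cells lacking LRH-1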
* marks the source's active call; other numbers are inactive results; ? = inconclusive; nt = no result shown.

SMILES	LGR2 inh	SRC1 inh	SRC2 inh	SRC3 inh	NR5A2 inv ag
Cc1cc(C)c(C(=O)/C=C/C=C/c2ccccc2)c(=O)[nH]1	-0.2	-22.3	-3.4	-14.9	10.9
O=C(N/N=C/c1c(F)cccc1Cl)C1CC1	-0.3	-8.4	-11.0	-12.3	-18.2
O=Nc1c(-c2c(O)[nH]c3cc(Br)ccc23)[nH]c2ccccc12	95.0*	-58.6	26.4	-41.6	-66.8
COc1ccccc1C(=O)NC(=S)Nc1cccnc1Cl	84.2*	-62.6	5.1	-71.3	-20.2
C[C@H]1CCCCO[C@@H](CN(C)C(=O)Nc2ccccc2)[C@@H](C)CN([C@@H](C)CO)C(=O)c2cc(NC(=O)NC3CCCCC3)ccc2O1	62.9*	nt	nt	nt	nt
Cc1ccc(NC(=O)c2cc3ccccc3oc2=N)cc1	89.5*	-150.9	-70.1	-63.0	-67.3
COc1cccc(S(=O)(=O)Nc2ccc3c(c2)[C@@H]2C[C@H](CC(=O)NCCc4ccccc4)O[C@@H](CO)[C@@H]2O3)c1	-5.8	nt	nt	nt	nt
O=C(Nc1nccs1)[C@@H]1[C@@H](CO)[C@@H]2Cn3c(cccc3=O)[C@H]1N2C(=O)C1CCCCC1	1.6	nt	nt	nt	nt
CCCNC(=O)C[C@H]1C[C@@H]2c3cc(NC(=O)Nc4ccccc4F)ccc3O[C@@H]2[C@H](CO)O1	8.0	nt	nt	nt	nt
Cc1ccc(N=Nc2cc(C)ccc2N)cc1	67.8*	-68.9	-20.2	-89.4	-171.0
COc1ccc(CC(=O)Nc2cccc(-c3nnc(-c4ccc(C)cc4)o3)c2)cc1OC	94.2*	-7.1	-10.8	0.3	7.6
O=C(Cn1ncc(Cl)c(Cl)c1=O)N1CCOCC1	100.2*	-33.9	-10.8	4.5	-30.2
COC(=O)c1cc(O)cc(OC)c1Oc1cc(C)cc(O)c1C(=O)O	-6.2	58.3	-17.8	68.1*	58.8
Cc1ccc(NC(=O)Nn2cnnc2)cc1Cl	6.0	-8.7	-6.4	-24.4	6.5
O=C(Cn1ncc(Cl)c(Cl)c1=O)N1CCc2ccccc21	70.5*	-75.2	-33.5	-60.6	-61.0
COc1ccc2c(c1)c(C(C)=O)c(C)n2-c1ccccc1	5.6	26.1	30.8	29.8	-10.8
C=C1C(=O)O[C@H]2C[C@H]1[C@@H](OC(C)=O)C/C(C)=C/CC/C(C)=C\CC[C@]2(C)O	nt	33.2	43.6	71.8*	40.6
O=C(N/N=C/c1sc(N2CCOCC2)nc1-c1ccccc1)c1ccc(O)cc1	-3.8	-79.5	-66.0	-2.0	3.4
C[C@H](CO)N1C[C@H](C)[C@H](CN(C)C(=O)Cc2ccccn2)Oc2ncc(-c3ccccc3)cc2C1=O	-5.1	nt	nt	nt	nt
C[C@@H]1CN([C@@H](C)CO)C(=O)c2cc(NC(=O)NC3CCCCC3)ccc2O[C@@H](C)CCCCO[C@@H]1CN(C)C(=O)Nc1ccccc1	14.2	nt	nt	nt	nt
C[C@H]1CCCCO[C@@H](CN(C)S(C)(=O)=O)[C@@H](C)CN([C@@H](C)CO)C(=O)c2cc(N(C)C)ccc2O1	16.3	nt	nt	nt	nt
CN(C)c1ccc(NC(=O)c2cnsn2)cc1	70.6*	-67.2	-17.6	-68.4	-126.0
CC(C)=CCC/C(C)=C/CNC(=O)C[C@H]1C[C@H](C(=O)N2CCOCC2)[C@@]2(C)c3[nH]c4ccc(Cl)cc4c3CCN2C1=O	63.1*	8.0	5.1	3.5	7.3
Cc1ccc(Cn2ncc(Cl)c(Cl)c2=O)cc1	-9.6	1.0	-1.6	12.3	16.8
CCCCn1c(C)nc2cc(S(=O)(=O)N3CCOCC3)ccc21	3.0	12.2	-6.5	-5.4	-5.2
SMILES	LGR2 inh	SRC1 inh	SRC2 inh	SRC3 inh	NR5A2 inv ag
COc1ccc(/C=N/Nc2cc(C)nc3ccccc23)cc1	-7.2	19.9	4.6	20.4	11.5
CN(C)c1cccc(C(=O)N/N=C/c2ccccc2F)c1	86.2*	-29.0	8.0	-29.0	-88.7
O=C(N/N=C/c1c(O)ccc2ccccc12)c1[nH]ncc1Br	-9.7	23.9	4.6	67.3*	68.8
CS(=O)(=O)c1ccc(C(=O)NCCN2C(=O)S/C(=C\c3cccnc3)C2=O)cc1[N+](=O)[O-]	68.7*	-72.5	-30.6	-35.8	-46.2
COc1cc(CNCCN2CCOCC2)ccc1OCc1ccc(Cl)cc1	nt	-11.8	5.3	18.7	3.4
O=[N+]([O-])c1cc(S(=O)(=O)Oc2ccccc2)ccc1Cl	68.0*	9.0	-12.4	0.7	4.5
COC(=O)c1cc(O)cc(OC)c1C(=O)c1c(O)cc(C)cc1O	3.8	-9.6	-33.3	12.2	-4.2
Cc1ccc(NC(=O)CCC(=O)c2cccs2)nc1	-51.3	-61.8	-33.3	-3.2	0.1
Cc1cc(C(=O)COC(=O)c2ccccc2Br)c(C)n1CC1CCCO1 (centres undefined)	91.9*	82.0*	82.0*	84.0*	81.5*
N#Cc1c(N)n(C2OC(CO)C(O)C2O)c2ncnc(N)c12 (centres undefined)	91.0*	83.1*	55.1*	84.5*	94.7*
O=C(N/N=C/c1cccs1)c1n[nH]c2c1CCCC2	76.1*	-81.5	12.4	7.2	-129.4
COc1ccc(CC(=O)Nc2cccc(-c3nnc(-c4cccc(C)c4)o3)c2)cc1OC	?	-4.0	13.9	-6.6	-6.7
Clc1ccccc1CN(Cc1ccccc1)c1ncnc2nc[nH]c12	nt	-4.2	6.1	8.2	6.3
Cc1ccc2[nH]c3c(c2c1)CCCC3NC(=O)CCl (centres undefined)	nt	77.0*	nt	76.6*	89.5*
Cc1cc(C)c(Cc2c(C)nc3c(C(=O)NCc4ccco4)cnn3c2C)c(C)c1	56.0*	12.0	-12.4	30.4	34.7
C[C@@H]1CN([C@H](C)CO)C(=O)c2cccc(NC(=O)CCCCCC(=O)Nc3ccccc3N)c2O[C@H]1CN(C)C(=O)Nc1ccc2c(c1)OCO2	13.5	nt	nt	nt	nt
CCCc1sc(N/N=C/c2ccccn2)nc1-c1ccc(F)cc1	nt	-31.0	nt	-0.3	-14.3
COc1ccc(C(=O)N/N=C/c2cc(Br)ccc2O)cc1OC	9.5	34.1	18.2	63.8*	20.1
O=C1N=C(N2CCN(c3ccccc3)CC2)S/C1=C\c1cn[nH]c1-c1ccccc1	59.9*	1.0	7.4	36.5	-6.2
O=C(Cn1ncc2c1-c1ccccc1OC2)N1CCc2ccccc21	23.2	-6.5	-13.4	-1.8	-15.2
Cc1cccc(C(=O)OCC(=O)c2ccc3c(c2)OCO3)c1O	-63.9	-127.4	-74.1	-115.0	-57.0
CCCOc1ccc(Br)cc1/C=N/NC(=O)c1cc(OC)c(OC)c(OC)c1	-2.8	-45.8	29.5	11.4	7.6
COc1ccc(S(=O)(=O)N2C[C@@H](O)COC[C@@H]3O[C@@H](CC(=O)NCc4ccc(Cl)c(Cl)c4)CC[C@H]32)cc1	-3.3	nt	nt	nt	nt
COc1cc(C(=O)Nc2nc(-c3cccs3)cs2)cc(OC)c1OC	59.2*	2.9	-14.2	37.2	-2.6
